# Screens as filed in PubChem.
# Sampled rows, rich in hits. Any-hit rate of the full collection: about 3.5%.
# ANO1 block = inhibitors of mouse TMEM16A calcium-activated chloride channel | 1.2% of 310,000 active | Q8BHY3 | AID 588511 | HEK293 TMEM16A/YFP iodide influx fluorescence, ionomycin | normalized B-score (activity score, 25-100; higher = stronger inhibition) at 10 µM;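 active = ratio plate-corrected score three or more library SD toward inhibition, starting fluorescence score within five deviations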;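 also: score derived from kinetic fluorescence span divided by baseline fluorescence per well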
# Kir21 inh = Kir2.1 (mouse) channel inhibition; 0.85% of 310,000 active; B-score at 10 µM; P35561; HEK293-Kir2.1, FluxOR thallium flux fluorescence; hits give low values;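 active = fluorescence ratio B-score at or below minus 3 SD of library scores, with starting-brightness B-score within 2 SD, cut at about -4.2 in these data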;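 also: channel flux triggered by added potassium and thallium sulfate stimulus; B-score of peak minus minimum fluorescence over baseline after thallium stimulus; more negative B-score means stronger Kir2.1 block with less thallium influx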
# KCNK3 block = human KCNK3 channel inhibition, primary screen; O14649; AID 602410; 0.84% of 340,000 active; B-score at 10 µM; CHO-KCNK3 thallium flux, FluxOR fluorescence; hits give low values;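 active = B-score under library mean minus 4 SD, starting fluorescence ratio at most library mean plus 5 SD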;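 also: more negative B-score means stronger inhibition of thallium flux through KCNK3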
# Target sequence (O14649 whole entry, looked up): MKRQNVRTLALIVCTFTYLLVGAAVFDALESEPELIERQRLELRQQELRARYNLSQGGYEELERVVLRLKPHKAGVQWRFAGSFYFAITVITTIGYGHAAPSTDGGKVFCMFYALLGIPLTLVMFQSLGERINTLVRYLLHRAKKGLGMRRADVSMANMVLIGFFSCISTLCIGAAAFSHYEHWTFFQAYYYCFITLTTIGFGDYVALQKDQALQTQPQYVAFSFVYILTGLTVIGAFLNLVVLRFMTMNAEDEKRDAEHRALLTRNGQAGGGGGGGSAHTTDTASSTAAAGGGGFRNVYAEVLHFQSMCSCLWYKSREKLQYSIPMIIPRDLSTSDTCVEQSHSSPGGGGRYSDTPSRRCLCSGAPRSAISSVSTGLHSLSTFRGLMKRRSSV
# KCNK9 inh = blocks the human KCNK9 two-pore domain potassium channel | Q9NPC2 | HEK293 KCNK9, FluxOR thallium flux fluorescence; hits give low values | B-score at 10 µM | 1.2% of 310,000 active;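 active = ratio B-score over 3 SD below the library mean, with starting fluorescence within 5 SD of its mean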;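 also: negative B-score means less thallium flux so channel inhibition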
# ANO1 activ = mouse TMEM16A channel activation, primary screen; Q8BHY3; HEK293 TMEM16A/YFP-H148Q/I152L, iodide quench fluorescence; hits give low values; B-score at 10 µM; 0.3% of 340,000 active; AID 623877;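 active = fluorescence-ratio B-score plate-corrected deviation score at least 3 library SD below zero, with starting fluorescence score within 5 deviations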;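 also: channel opened by trigger with iodide after compound preincubation; score built on the fluorescence ratio of max minus min over baseline; more negative score means more quench and so TMEM16A activation or potentiation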
# * = called active by the depositor; i = inactive; nt = no result given.
SMILES,ANO1 block,Kir21 inh,KCNK3 block,KCNK9 inh,ANO1 activ
CCOC(=O)C1=C(c2ccccc2)OC(N)=C(C#N)C1c1ccc(Cl)s1 (configuration not stated),i,1.51,i,-6.62*,i
O=[N+]([O-])c1cccc(CSc2nnc(Cc3ccccc3)n2-c2ccc(F)cc2)c1,i,-5.78*,i,i,i
Cc1ccccc1CSCC(=O)Nc1ccccc1-c1ccccc1,i,-6.9*,i,i,i
CCN(CC(=O)Nc1ccc(N2CCOCC2)cc1)C(=O)Cc1ccccc1,nt,nt,i,nt,-32.4*
CSCCC(NS(=O)(=O)c1cccc(C(F)(F)F)c1)C(=O)Nc1ccccc1N1CCCC1 (configuration not stated),i,-0.09,i,i,i
Cc1nc(N2CCCCC2)c2c(-c3cccs3)csc2n1,i,-0.3,i,-7.26*,i
CC(=O)Nc1ccc(S(=O)(=O)NCC(=O)N2CCN(S(=O)(=O)c3cccs3)CC2)cc1,nt,nt,i,nt,-15.1*
CCCOc1ccc(-c2cc(C(F)(F)F)c(C#N)c(SCC(=O)O)n2)cc1,i,-0.41,i,i,i
CN1CCN(c2ccc(-c3cccc(NC(=O)COc4ccc(Cl)cc4Cl)c3)nn2)CC1,i,-0.26,i,i,i
CCN(CC)c1ccc2nc3ccccc3[n+](CC)c2c1,i,-0.33,i,i,i
COc1ccc2nc(SCCOC(=O)Nc3ccc(Cl)cc3)nc(C)c2c1,25*,-5.68*,i,i,i
COc1ccc2oc(=O)cc(-c3cc4cccc(OC)c4o3)c2c1,i,-0.43,i,i,i
CC(C)(C)c1ccc(C(=O)NCCC(=O)N2CCCC2)cc1,i,1.67,i,i,i
O=C(CN1C(=O)NC(Cc2c[nH]c3ccccc23)C1=O)Nc1ccc(F)c(F)c1F (configuration not stated),nt,nt,i,nt,i
Cc1cccc(N(C)S(=O)(=O)c2c[nH]c3ccc([N+](=O)[O-])cc23)c1,i,-2.2,i,i,i
CC1CCCCN1C(=O)c1cccc(NC2=C(Cl)C(=O)N(Cc3ccccc3)C2=O)c1 (configuration not stated),nt,nt,-11.2*,nt,i
Cc1nc2sc(C(c3cccc(F)c3)N3CCCC(C)C3)c(O)n2n1 (configuration not stated),i,0.74,i,i,i
CC1CCC(NC(=O)CSc2nncs2)CC1 (configuration not stated),i,-0.27,i,i,i
COc1cc(CNCCNC(=O)c2nonc2N)ccc1OCc1ccc(Cl)cc1,i,-6.65*,i,i,i
COc1cc(OC)c2cc(C(=O)N[C@@H](Cc3ccccc3)C(=O)O)n(C)c2c1,i,-2.13,i,i,i
Oc1cccc(/C=N/N(Cc2ccccc2)c2ccccc2)c1,i,-0.42,i,-7.19*,i
Cc1[nH]c2ccccc2c1SCC(=O)N1CCCc2ccccc21,i,-7.8*,i,i,i
N#Cc1c(NCCN)nc(-c2ccccc2)c2c1CCCC2,i,-6.04*,i,i,i
O=C(NCCN1CCN(c2ccccc2F)CC1)C1CCCN(S(=O)(=O)c2cnc[nH]2)C1 (configuration not stated),i,-1.01,i,i,-17.8*
COc1ccc(-n2cc(-c3ccccc3)c3c(=O)[nH]cnc32)cc1,i,0.21,i,i,i
SMILES,ANO1 block,Kir21 inh,KCNK3 block,KCNK9 inh,ANO1 activ
COc1ccc(NC(=O)c2cccnc2)c(OC)c1,i,0.17,i,i,i
O=C(c1ccccc1)c1c2c(cc3sc4ccccc4[n+]13)-c1cccc3cccc-2c13,100*,nt,i,nt,i
CNCCCC1Sc2ccccc2Oc2ccccc21 (configuration not stated),i,-5.99*,i,i,i
COCC(=O)Nc1c(C(=O)Nc2ccc3c(c2)OCO3)oc2ccccc12,i,2.3,i,i,i
COc1ccc(OC)c(CCNC(=O)Cn2sc3nc(C)cc(C)c3c2=O)c1,25*,-1.17,nt,i,nt
CC1(c2ccc(OC(F)F)cc2)NC(=O)N(/N=C/c2c(O)ccc3ccccc23)C1=O (configuration not stated),i,1.65,i,i,-4.69*
